We go through 21 molecules from PubChem BioAssay (NCATS).

Where “and” joins values, the source holds several entries; their conditions need not be identical. Equal entries are not always repeated. Results filed as inconclusive are left out. Calls of active or inactive are those of the source. Unless noted, calls follow the shape of the dose curve; as a rule, active = well fitted curve in the direction sought with a large enough effect; inconclusive = small, poorly fitted or top-dose-only effect, or another doubt; inactive = no such curve, though single readings can be large; an effect the other way counts as inactive or inconclusive.

Assay [1] in a line: qHTS to identify inhibitors of the type 1 interferon - major histocompatibility complex class I in skeletal muscle: primary screen against the NCATS Mechanism Interrogation Plate v5.0 (MIPE) Libary (AID 1347411). Also: nearly all actives have a fitted effect of over 65% in size. In short, it runs like this: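 Immortalized human C25cl48 myoblasts with HiBit knocked into endogenous HLA-B*08:01 were stimulated with 4.0 ng/ml IFN-beta and exposed to compounds (11-point 1:3 titration, top 46 uM final) for 24 hrs at 37 C; HiBiT lytic luminescence measured.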
In general terms: In qHTS, concentration-response curves come from the screen itself.

Assay [2] in a line: Primary qHTS for inhibitors of nuclear receptor binding SET domain protein 2 (NSD2) in an isogenic RCH-ACV NSD2 p.E1099K mutant (9B) (AID 1645876). Also: nearly all actives have a fitted effect of over 70% in size.
The nature of assay [3]: Primary qHTS for inhibitors of nuclear receptor binding SET domain protein 2 (NSD2) in an RCH-ACV wild type WT cells (2C) (AID 1645877). Also: nearly all actives have a fitted effect of over 70% in size.
Assay [4] has as its target Glutathione peroxidase 1 (Homo sapiens) (UniProt P07203). In words: Primary qHTS Assay for Inhibitors of Recombinant Selenoprotein Glutathione Peroxidase 1 (GPX1) (AID 1845191). Also: nearly all actives have a fitted effect of over 65% in size. An outline of the steps:
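10 nM GPX1 + cpd, 30 min RT; start w/ 1 mM GSH, 0.5 mM cumene hydroperoxide, 0.5 mM NADPH, 100 nM GR, 0.01% BSA; buffer 50 mM Tris-HCl pH 7.5, 2 mM EDTA, 150 mM NaCl; Fl 340/450, 0 & 15 min.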

Assay [5] addresses Phospholipid hydroperoxide glutathione peroxidase GPX4 (Homo sapiens) (UniProt P36969). As to the kind of experiment: Primary qHTS Assay for Inhibitors of Recombinant Selenoprotein Glutathione Peroxidase 4 (GPX4) (AID 1845192). Also: nearly all actives have a fitted effect of over 65% in size. The note with it: outcome: dose series up to 50 µM unless noted. An outline of the steps:
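NADPH consumption, followed by fluorescence at 340/450 nm between 0 and 15 min, reports GPX4 activity via coupled glutathione reductase (100 nM). Enzyme 200 nM was pre-exposed to compound 30 min; 0.5 mM cumene hydroperoxide and 1 mM GSH served as substrates.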

Assay [6] is described as follows: qHTS drug screen for cell cycle checkpoint inhibitors in PARPi-resistant BRCA-mutant ovarian cancer cell lines. (AID 1963452; calls by dose curve). Particulars: PEO1/OlaR viability, CellTiter-Glo luminescence, 96 h; for Z-AUC: stronger effect = lower value. In short, it runs like this: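 PEO1, PEO4 and PEO1/OlaR ovarian cancer cells, 600 per well, exposed 96 h at 37C to a dilution series. Viability read by CellTiter-Glo luminescence, normalized to DMSO and empty wells; activity summarized as Z-AUC.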

Where [7] appears, read: measured here: PEO1 parental Z-AUC.
Potency is read from the fitted curve at half-maximal effect.

Chain of Glutathione peroxidase 1 (Homo sapiens) (P07203 whole entry, looked up): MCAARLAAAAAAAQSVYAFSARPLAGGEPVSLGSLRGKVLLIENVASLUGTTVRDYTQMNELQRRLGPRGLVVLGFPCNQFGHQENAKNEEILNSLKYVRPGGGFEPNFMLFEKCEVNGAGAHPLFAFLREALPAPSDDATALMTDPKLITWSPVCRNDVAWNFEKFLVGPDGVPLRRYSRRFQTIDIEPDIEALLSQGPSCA
Chain of Phospholipid hydroperoxide glutathione peroxidase GPX4 (Homo sapiens) (P36969 whole entry, looked up): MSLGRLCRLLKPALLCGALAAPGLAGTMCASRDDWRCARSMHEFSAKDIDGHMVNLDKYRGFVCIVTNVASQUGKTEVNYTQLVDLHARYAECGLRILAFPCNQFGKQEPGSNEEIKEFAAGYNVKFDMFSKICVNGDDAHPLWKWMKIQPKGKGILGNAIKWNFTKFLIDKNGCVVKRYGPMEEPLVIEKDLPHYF

`CC(=O)N1CCN(c2ccc(NC(=O)Cc3cnc(-c4ccnc(F)c4)c(C)c3)nc2)CC1`: the Potency entry in assay [1], in assay [2], in assay [3], in assay [4] and in assay [5] was “inactive” each time. In addition, the Z-AUC was 1.31 (inactive) in assay [6], 1.23 in assay [6] (setting [7]) and 0.947 in assay [6] (measured here: PEO4 Z-AUC).

In the case of `N=C1CCCN1Cc1[nH]c(=O)[nH]c(=O)c1Cl`, the Potency entry in assay [1], in assay [2], in assay [3], in assay [4] and in assay [5] was “inactive” in each case. For the same molecule, the Z-AUC in assay [6] is -0.424 (inactive); in assay [6] (setting [7]) it was 0.0295; in assay [6] (measured here: PEO4 Z-AUC), -0.23.

In the case of `C[C@@H]1C(=O)OC2[C@H](O)[C@]34[C@H]5C[C@@H](C(C)(C)C)[C@]36[C@@H](OC(=O)[C@@H]6O)O[C@@]4(C(=O)O5)[C@]21O` (stereo not given in full), the Potency result in assay [1], in assay [2], in assay [3], in assay [4] and in assay [5] was “inactive” each time. Further, the Z-AUC is 1.19 (inactive) in assay [6], 0.871 in assay [6] (setting [7]) and 0.917 in assay [6] (measured here: PEO4 Z-AUC).

Turning to `Cn1ncc(NC(=O)c2nc(-c3c(F)cccc3F)sc2N)c1N1CC[C@@H](N)[C@H](F)CC1`, the Potency entry in assay [1], in assay [2], in assay [3], in assay [4] and in assay [5] was “inactive” throughout. Further, the Z-AUC in assay [6] is 0.883 (inactive); in assay [6] (setting [7]) it was 0.956; in assay [6] (measured here: PEO4 Z-AUC), 0.537.

Turning to `COc1cc([C@@H]2c3cc4c(cc3[C@@H](O[C@@H]3O[C@@H]5CO[C@@H](c6cccs6)O[C@H]5[C@H](O)[C@H]3O)[C@H]3COC(=O)[C@H]23)OCO4)cc(OC)c1O`, the Potency result in assay [1], in assay [4] and in assay [5] was “inactive” each time. Also, the Potency in assay [2] is 0.0332 µM (active); in assay [3] it was 0.0235 µM (active); in assay [6], 87.1 nM (active). Besides, the Z-AUC was -1.88 in assay [6] (setting [7]) and -2.18 in assay [6] (measured here: PEO4 Z-AUC).

With `COc1cc2c3c(n(CCCn4ccnc4)c(=O)c2cc1OC)-c1cc2c(cc1C3=O)OCO2`, the Potency result in assay [1], in assay [4] and in assay [5] was “inactive” each time. Moreover, the Potency in assay [2] is 0.0105 µM (active); in assay [3], 0.0132 µM (active); in assay [6], 7.8 nM (active). Further, the Z-AUC in assay [6] (setting [7]) was -2.51; in assay [6] (measured here: PEO4 Z-AUC) it was -1.77.

Consider `CC(=O)O/N=C1\C(=O)N(Cc2cc(Cl)ccc2Cl)c2ccc(Cl)cc21`, for which the values for the Potency in assay [1], in assay [2] and in assay [3] were 14.7 µM (active), 5.9 µM (active) and 4.17 µM (active), respectively. Moreover, the Potency result in assay [4] was “inactive”.

Take `Cc1c(-c2cnccn2)ssc1=S`: the Potency entry in assay [1] and in assay [4] was “inactive” in each case. The Potency in assay [2] was 16.6 µM (active); in assay [3], 13.2 µM (active). The Z-AUC is -0.037 (inactive) in assay [6], 0.595 in assay [6] (setting [7]) and 0.421 in assay [6] (measured here: PEO4 Z-AUC).

Turning to `O=C1CC[C@H](N2Cc3c(OCc4ccc(CN5CCOCC5)cc4)cccc3C2=O)C(=O)N1`, the Potency result in assay [1], in assay [4] and in assay [5] was “inactive” throughout. The figures for the Potency in assay [2] and in assay [3] were 0.0166 µM (active) and 0.0332 µM (active), respectively. Moreover, the Z-AUC in assay [6] was 1.34 (inactive); in assay [6] (setting [7]) it was 1.06; in assay [6] (measured here: PEO4 Z-AUC) it was 1.23.

On to `OC1CCC([C@H](O)C[C@H]2c3c(F)cccc3-c3cncn32)CC1` (stereo not given in full), for which the Potency entry in assay [1], in assay [2], in assay [3], in assay [4] and in assay [5] was “inactive” in each case. Besides, the Z-AUC is -0.0426 (inactive) in assay [6], 0.377 in assay [6] (setting [7]) and 0.204 in assay [6] (measured here: PEO4 Z-AUC).

Take `Cn1cc(/C=C/C(=O)c2cccc(F)c2)cc1/C=C/C(=O)NO`: the Potency entry in assay [1] and in assay [4] was “inactive” throughout. Further, the Potency in assay [2] is 14.8 µM (active); in assay [3], 18.6 µM (active). Also, the Z-AUC was 0.818 (inactive) in assay [6], 0.213 in assay [6] (setting [7]) and 0.291 in assay [6] (measured here: PEO4 Z-AUC).

For `CN1C(N)=N[C@](C)(c2cc(NC(=O)c3ccc(F)cn3)ccc2F)CS1(=O)=O`, the Potency entry in assay [1], in assay [2], in assay [3], in assay [4] and in assay [5] was “inactive” throughout. Further, the results for the Z-AUC in assay [6], in assay [6] (setting [7]) and in assay [6] (measured here: PEO4 Z-AUC) were 1.51 (inactive), 0.477 and 0.848, respectively.

`c1ccc(CNCc2ccc(CN3CCCNCCNCCCNCC3)cc2)nc1`: the Potency result in assay [1], in assay [2], in assay [3], in assay [4] and in assay [5] was “inactive” throughout. Moreover, the Z-AUC in assay [6] was 1.17 (inactive); in assay [6] (setting [7]), 1.27; in assay [6] (measured here: PEO4 Z-AUC), 1.11.

For the molecule `O=C(C[C@@H]1C/C=C\CCC(=O)O[C@H](c2ccccc2)CNC1=O)NCc1ccc(Cl)cc1`, the Potency result in assay [1], in assay [2], in assay [3], in assay [4] and in assay [5] was “inactive” throughout. The Z-AUC in assay [6] was -0.618 (inactive); in assay [6] (setting [7]), 0.123; in assay [6] (measured here: PEO4 Z-AUC), -0.716.

In the case of `CC1(C)C(N(O)C(=O)Nc2ccc(Cl)cc2)N(c2ccc(Cl)cc2)C(=O)N1CC(=O)N/N=C/C=C/c1ccc([N+](=O)[O-])o1` (stereo not given), the Potency in assay [1] was 14.7 µM (active); in assay [2], 7.42 µM (active); in assay [3], 8.33 µM (active); in assay [5] it was 14.3 µM (active). Further, the Potency entry in assay [4] was “inactive”. Also, the Z-AUC in assay [6] was 1.66 (inactive); in assay [6] (setting [7]), 1.13; in assay [6] (measured here: PEO4 Z-AUC) it was 1.09.

For `NC1=N[C@@]2(c3cc(NC(=O)c4ccc(F)cn4)ccc3F)COC[C@H]2CS1`, the Potency entry in assay [1], in assay [2], in assay [3], in assay [4] and in assay [5] was “inactive” each time. Besides, the Z-AUC is 1.41 (inactive) in assay [6], 0.672 in assay [6] (setting [7]) and 0.598 in assay [6] (measured here: PEO4 Z-AUC).

As for `CC(/C=C1\SC(=S)N(CC(=O)O)C1=O)=C\c1ccccc1`, the Potency result in assay [1], in assay [2] and in assay [3] was “inactive” each time. Further, the Potency is 7.28 µM (active) and 3.21 µM (active) in assay [4]; 12.8 µM (active) and 12.6 µM (active) in assay [5]. The values for the Z-AUC in assay [6], in assay [6] (setting [7]) and in assay [6] (measured here: PEO4 Z-AUC) were 1.25 (inactive), 1.33 and 1.77, respectively.

As to `CC(=O)N1c2ccc(-c3ccc(C(=O)O)cc3)cc2[C@H](Nc2ccc(Cl)cc2)C[C@@H]1C`, the Potency entry in assay [1] was “inactive”. Also, the Potency in assay [2] and in assay [3] was 0.0934 µM (active) in each case. Besides, the figures for the Z-AUC in assay [6], in assay [6] (setting [7]) and in assay [6] (measured here: PEO4 Z-AUC) were -0.689 (inactive), -0.385 and -0.741, respectively.

Take `C[C@]12CCC3[C@@H](CC[C@H]4NC(=O)C=C[C@]34C)[C@@H]1CC[C@@H]2C(=O)Nc1cc(C(F)(F)F)ccc1C(F)(F)F` (stereo not given in full): the Potency entry in assay [1], in assay [2], in assay [3], in assay [4] and in assay [5] was “inactive” in each case. Besides, the Z-AUC in assay [6] was -1.09 (inactive); in assay [6] (setting [7]), -1.05; in assay [6] (measured here: PEO4 Z-AUC) it was -1.07.

For `C=CC(=O)N1CCC(C2CCNc3c(C(N)=O)c(-c4ccc(Oc5ccccc5)cc4)nn32)CC1` (stereo not given), the Potency entry in assay [1], in assay [4] and in assay [5] was “inactive” in each case. Moreover, the Potency in assay [2] was 14.8 µM (active); in assay [3] it was 6.61 µM (active). Besides, the Z-AUC in assay [6] is -0.181 (inactive); in assay [6] (setting [7]), -0.23; in assay [6] (measured here: PEO4 Z-AUC) it was -0.000619.

`CCO[C@@H]1OC(=O)C[C@@H]1NC(=O)[C@@H]1CCCN2C(=O)CC[C@H](NC(=O)c3nccc4ccccc34)C(=O)N12`: the Potency result in assay [1], in assay [2], in assay [3], in assay [4] and in assay [5] was “inactive” throughout. Besides, the Z-AUC in assay [6] is -0.883 (inactive); in assay [6] (setting [7]), -0.455; in assay [6] (measured here: PEO4 Z-AUC), -1.09.
